Residue numbers refer to the chain shown, from its start.
Key:
Experiment in all cases: PBM; 200 nM protein, PBS
Settings in all cases: dsDNA, one strand shown
SIX6 [1] = target: T1, SIX6 (Homo sapiens, UniProt O95475 114-200, L167I)
T1 sequence: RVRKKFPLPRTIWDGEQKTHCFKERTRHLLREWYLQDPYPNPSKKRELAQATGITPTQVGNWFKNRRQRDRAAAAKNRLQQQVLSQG

SIX6 [2] = target: T2, SIX6 (Homo sapiens, UniProt O95475 114-200, L143V)
T2 sequence: T1 sequence with L30V, I54L

SIX6 [3] = target: T3, SIX6 (Homo sapiens, UniProt O95475 114-200, H141N)
T3 sequence: T1 sequence with H28N, I54L

SIX6 [4] = target: T4, SIX6 (Homo sapiens, UniProt O95475 114-200, T165P)
T4 sequence: T1 sequence with T52P, I54L

SIX6 [5] = target: T5, SIX6 (Homo sapiens, UniProt O95475 114-200, L167M)
T5 sequence: T1 sequence with I54M

SIX6 [6] = target: T6, SIX6 (Homo sapiens, UniProt O95475 114-200, L143M)
T6 sequence: T1 sequence with L30M, I54L

SIX6 [7] = target: T7, SIX6 (Homo sapiens, UniProt O95475 114-200, L143I)
T7 sequence: T1 sequence with L30I, I54L

SIX6 [8] = target: T8, SIX6 (Homo sapiens, UniProt O95475 114-200, T165G)
T8 sequence: T1 sequence with T52G, I54L

SIX6 [9] = target: T9, SIX6 (Homo sapiens, UniProt O95475 114-200, T139Q)
T9 sequence: T1 sequence with T26Q, I54L

SIX6 [10] = target: T10, SIX6 (Homo sapiens, UniProt O95475 114-200, T165A)
T10 sequence: T1 sequence with T52A, I54L

SIX6 [11] = target: T11, SIX6 (Homo sapiens, UniProt O95475 114-200, L167V)
T11 sequence: T1 sequence with I54V

SIX6 [12] = target: T12, SIX6 (Homo sapiens, UniProt O95475 114-200)
T12 sequence: T1 sequence with I54L

SIX6 [13] = target: T13, SIX6 (Homo sapiens, UniProt O95475 114-200, T165I)
T13 sequence: T1 sequence with T52I, I54L

Row | Sequence | binding signal (SIX6 [1]) | binding signal (SIX6 [2]) | binding signal (SIX6 [3]) | binding signal (SIX6 [4]) | binding signal (SIX6 [5]) | binding signal (SIX6 [6]) | binding signal (SIX6 [7]) | binding signal (SIX6 [8]) | binding signal (SIX6 [9]) | binding signal (SIX6 [10]) | binding signal (SIX6 [11]) | binding signal (SIX6 [12]) | binding signal (SIX6 [13])
1 | GCAGCCGC | 8.93 upbm affinity estimate (log intensity, higher = more binding, comparable within an allelic series) | 8.9 upbm affinity estimate (log intensity, higher = more binding, comparable within an allelic series) | 8.98 upbm affinity estimate (log intensity, higher = more binding, comparable within an allelic series) | 8.93 upbm affinity estimate (log intensity, higher = more binding, comparable within an allelic series) | 9.02 upbm affinity estimate (log intensity, higher = more binding, comparable within an allelic series) | 8.94 upbm affinity estimate (log intensity, higher = more binding, comparable within an allelic series) | 8.95 upbm affinity estimate (log intensity, higher = more binding, comparable within an allelic series) | 8.95 upbm affinity estimate (log intensity, higher = more binding, comparable within an allelic series) | 9.01 upbm affinity estimate (log intensity, higher = more binding, comparable within an allelic series) | 9.01 upbm affinity estimate (log intensity, higher = more binding, comparable within an allelic series) | 8.97 upbm affinity estimate (log intensity, higher = more binding, comparable within an allelic series) | 8.98 upbm affinity estimate (log intensity, higher = more binding, comparable within an allelic series) | 9.03 upbm affinity estimate (log intensity, higher = more binding, comparable within an allelic series)
2 | AGTATCAT | 11.5 upbm affinity estimate (log intensity, higher = more binding, comparable within an allelic series) | 10.5 upbm affinity estimate (log intensity, higher = more binding, comparable within an allelic series) | 11.5 upbm affinity estimate (log intensity, higher = more binding, comparable within an allelic series) | 9.89 upbm affinity estimate (log intensity, higher = more binding, comparable within an allelic series) | 10.9 upbm affinity estimate (log intensity, higher = more binding, comparable within an allelic series) | 11 upbm affinity estimate (log intensity, higher = more binding, comparable within an allelic series) | 10.6 upbm affinity estimate (log intensity, higher = more binding, comparable within an allelic series) | 11.5 upbm affinity estimate (log intensity, higher = more binding, comparable within an allelic series) | 11.4 upbm affinity estimate (log intensity, higher = more binding, comparable within an allelic series) | 11.4 upbm affinity estimate (log intensity, higher = more binding, comparable within an allelic series) | 11.3 upbm affinity estimate (log intensity, higher = more binding, comparable within an allelic series) | 11.2 upbm affinity estimate (log intensity, higher = more binding, comparable within an allelic series) | 11.2 upbm affinity estimate (log intensity, higher = more binding, comparable within an allelic series)
3 | ATGATACA | 11.3 upbm affinity estimate (log intensity, higher = more binding, comparable within an allelic series) | 10.5 upbm affinity estimate (log intensity, higher = more binding, comparable within an allelic series) | 11.3 upbm affinity estimate (log intensity, higher = more binding, comparable within an allelic series) | 9.98 upbm affinity estimate (log intensity, higher = more binding, comparable within an allelic series) | 10.8 upbm affinity estimate (log intensity, higher = more binding, comparable within an allelic series) | 11.1 upbm affinity estimate (log intensity, higher = more binding, comparable within an allelic series) | 10.5 upbm affinity estimate (log intensity, higher = more binding, comparable within an allelic series) | 11.3 upbm affinity estimate (log intensity, higher = more binding, comparable within an allelic series) | 11.2 upbm affinity estimate (log intensity, higher = more binding, comparable within an allelic series) | 11.2 upbm affinity estimate (log intensity, higher = more binding, comparable within an allelic series) | 11.1 upbm affinity estimate (log intensity, higher = more binding, comparable within an allelic series) | 11.1 upbm affinity estimate (log intensity, higher = more binding, comparable within an allelic series) | 11.1 upbm affinity estimate (log intensity, higher = more binding, comparable within an allelic series)
4 | CGATACCC | 11.2 upbm affinity estimate (log intensity, higher = more binding, comparable within an allelic series) | 10.2 upbm affinity estimate (log intensity, higher = more binding, comparable within an allelic series) | 11.3 upbm affinity estimate (log intensity, higher = more binding, comparable within an allelic series) | 9.23 upbm affinity estimate (log intensity, higher = more binding, comparable within an allelic series) | 10.4 upbm affinity estimate (log intensity, higher = more binding, comparable within an allelic series) | 11 upbm affinity estimate (log intensity, higher = more binding, comparable within an allelic series) | 10.4 upbm affinity estimate (log intensity, higher = more binding, comparable within an allelic series) | 11.3 upbm affinity estimate (log intensity, higher = more binding, comparable within an allelic series) | 11.4 upbm affinity estimate (log intensity, higher = more binding, comparable within an allelic series) | 11.2 upbm affinity estimate (log intensity, higher = more binding, comparable within an allelic series) | 10.9 upbm affinity estimate (log intensity, higher = more binding, comparable within an allelic series) | 11.1 upbm affinity estimate (log intensity, higher = more binding, comparable within an allelic series) | 11 upbm affinity estimate (log intensity, higher = more binding, comparable within an allelic series)
5 | ATACCCAT | 10.6 upbm affinity estimate (log intensity, higher = more binding, comparable within an allelic series) | 10.1 upbm affinity estimate (log intensity, higher = more binding, comparable within an allelic series) | 10.6 upbm affinity estimate (log intensity, higher = more binding, comparable within an allelic series) | 9.74 upbm affinity estimate (log intensity, higher = more binding, comparable within an allelic series) | 10.4 upbm affinity estimate (log intensity, higher = more binding, comparable within an allelic series) | 10.6 upbm affinity estimate (log intensity, higher = more binding, comparable within an allelic series) | 10.1 upbm affinity estimate (log intensity, higher = more binding, comparable within an allelic series) | 10.7 upbm affinity estimate (log intensity, higher = more binding, comparable within an allelic series) | 10.8 upbm affinity estimate (log intensity, higher = more binding, comparable within an allelic series) | 10.5 upbm affinity estimate (log intensity, higher = more binding, comparable within an allelic series) | 10.4 upbm affinity estimate (log intensity, higher = more binding, comparable within an allelic series) | 10.6 upbm affinity estimate (log intensity, higher = more binding, comparable within an allelic series) | 10.4 upbm affinity estimate (log intensity, higher = more binding, comparable within an allelic series)
6 | CGGCCTTC | 8.62 upbm affinity estimate (log intensity, higher = more binding, comparable within an allelic series) | 8.87 upbm affinity estimate (log intensity, higher = more binding, comparable within an allelic series) | 8.82 upbm affinity estimate (log intensity, higher = more binding, comparable within an allelic series) | 9 upbm affinity estimate (log intensity, higher = more binding, comparable within an allelic series) | 8.83 upbm affinity estimate (log intensity, higher = more binding, comparable within an allelic series) | 8.77 upbm affinity estimate (log intensity, higher = more binding, comparable within an allelic series) | 8.94 upbm affinity estimate (log intensity, higher = more binding, comparable within an allelic series) | 8.84 upbm affinity estimate (log intensity, higher = more binding, comparable within an allelic series) | 8.59 upbm affinity estimate (log intensity, higher = more binding, comparable within an allelic series) | 8.81 upbm affinity estimate (log intensity, higher = more binding, comparable within an allelic series) | 8.94 upbm affinity estimate (log intensity, higher = more binding, comparable within an allelic series) | 8.77 upbm affinity estimate (log intensity, higher = more binding, comparable within an allelic series) | 8.7 upbm affinity estimate (log intensity, higher = more binding, comparable within an allelic series)

Reference: PMC11006913
